Sampled rows, rich in hits. Any-hit rate of the full collection: about 8.9%.
ALDH1A1 block = blocks purified human ALDH1A1 activity; Potency, µM (top dose mostly 75.3 µM), usual class: inhibitors; hit rate 7.3% among 220,000; Purified ALDH1A1, NADH fluorescence, propionaldehyde substrate; AID 1030; active = well fitted inhibition curve with a large enough effect, not every such curve was filed as active; inconclusive = small, poorly fitted or top-dose-only effect, or another doubt; inactive = no such curve, though single readings can be large or run the other way
Target sequence (P00352 whole entry, looked up): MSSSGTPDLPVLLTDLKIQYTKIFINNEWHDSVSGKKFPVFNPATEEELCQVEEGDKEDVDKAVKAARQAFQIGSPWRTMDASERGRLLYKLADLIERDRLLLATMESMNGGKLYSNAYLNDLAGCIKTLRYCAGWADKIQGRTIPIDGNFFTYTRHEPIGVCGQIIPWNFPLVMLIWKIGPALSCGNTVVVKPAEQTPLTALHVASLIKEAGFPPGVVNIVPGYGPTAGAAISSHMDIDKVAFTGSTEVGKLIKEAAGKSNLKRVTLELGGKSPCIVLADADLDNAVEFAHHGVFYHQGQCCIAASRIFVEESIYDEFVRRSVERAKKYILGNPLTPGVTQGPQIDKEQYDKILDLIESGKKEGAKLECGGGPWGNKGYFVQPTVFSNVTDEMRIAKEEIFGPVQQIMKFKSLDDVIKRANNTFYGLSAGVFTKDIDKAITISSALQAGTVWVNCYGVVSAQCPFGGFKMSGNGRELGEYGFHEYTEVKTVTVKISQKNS
NPSR antagonist = neuropeptide S receptor (human) antagonism, cAMP. Q6W5P4. CHO-NPSR cells, cAMP TR-FRET, antagonist mode. Potency, µM (titrated, usually from 38.3 µM), most hits filed as inhibitors. hit rate 1% among 220,000. AID 1461; note: nearly all actives have a fitted effect of over 50% in size
12-hLO inh = blocks human 12-lipoxygenase activity | P18054 | purified 12-hLO, xylenol orange hydroperoxide absorbance | Potency, µM (top dose mostly 57.1 µM), actives largely listed as inhibitors | hit rate 0.12% among 150,000 | AID 1452; note: nearly all actives have a fitted effect of over 55% in size
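Purified human 12hLO (150 nM final) was preincubated with compounds for 15 min at room temperature in 25 mM Hepes pH 7.0, 0.01% Triton X-100, then reacted with 40 uM arachidonic acid for 30 min. Hydroperoxide was detected with ferrous iron/xylenol orange.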
IMPase Li cell = cell-permeable IMPase inhibitors with lithium potentiation; Potency, µM (titrated, usually from 59.4 µM), most hits filed as inhibitors; hit rate 0.35% among 210,000; CHO-M1 cells, IP1 TR-FRET (IP-One), carbachol + lithium;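 note: IP1 builds up when IMPase is blocked and the TR-FRET signal falls; nearly all actives have a fitted effect of over 50% in size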
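Steps: plate 2000 CHO-M1 cells per well and culture 16–30 h; add compound and lithium; incubate 30 min, 37C; add d2-IP1 tracer and Eu cryptate anti-IP1 antibody in lysis buffer; read after 10 min at room temperature.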
HPGD block = HPGD (human) dehydrogenase inhibition; P15428; purified HPGD, NADH fluorescence kinetic, PGE2 substrate; Potency, µM, most hits filed as inhibitors; hit rate 4.3% among 150,000; AID 894; active = well fitted inhibition curve with a large enough effect, not every such curve was filed as active; inconclusive = small, poorly fitted or top-dose-only effect, or another doubt; inactive = no such curve, though single readings can be large or run the other way
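20 nM HPGD preincubated 15 min at room temperature with compound in 50 mM Tris-HCl pH 8, 0.01% Tween 20. Started with 1 mM NAD+ and 30 uM prostaglandin E2; NADH fluorescence (360/450 nm) read 5 times over 30-s intervals, last minus first.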
IMPase cell inh = membrane-permeable compound that blocks inositol monophosphatase. P97697. inhibition (IP1 accumulation), % at 46.1 µM. 120,000 tested, under 10 active. CHO-M1 cells, IP1 accumulation, HTRF TR-FRET ratio; active = well fitted curve in the direction sought with a large enough effect in the signal ratio, not every such curve was filed as active; inconclusive = small, poorly fitted or top-dose-only effect, or a change in a side signal; inactive = no such curve, though single readings can be large or run the other way; the % refers to the signal ratio;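 note: cells stimulated with carbachol in lithium chloride buffer; higher means more IMPase inhibition seen as more IP1 and lower FRET ratio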
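Measured: the HTRF emission ratio (665/620 nm) plus the 620 nm donor channel, each fitted to the Hill equation to give AC50. Cells were CHO-M1 given compounds up to 46 uM and a 30 min carbachol stimulation at 37C.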
A number is an active result; n = inactive; u = inconclusive; x = not tested or not shown; [ ] = another dose, or the depositor's remark. Unless noted, calls come from the whole dose curve; as a rule, active = well fitted curve in the direction sought with a large enough effect; inconclusive = small, poorly fitted or top-dose-only effect, or another doubt; inactive = no such curve, though single readings can be large; an effect the other way counts as inactive or inconclusive.

SMILES	ALDH1A1 block	NPSR antagonist	12-hLO inh	IMPase Li cell	HPGD block	IMPase cell inh
Cc1[nH][nH]c(=O)c1C(c1ccc(-c2ccccc2C(=O)O)o1)c1c(C)[nH][nH]c1=O	5µM	n	x	n	x	x
CCCCCCC(=O)N(O)C1CC(=O)N(c2ccc(Br)cc2)C1=O (stereo unspecified)	0.56µM	n	u	n	7.1µM	n
CC(=O)N1CC[C@@H]2CC(=O)CC[C@@H]21	n	x	n[0.00818 µM]	n	n	x
CC(=O)N1CCC2(CC1)CN(Cc1cc(C(F)(F)F)cc(C(F)(F)F)c1)C2	n	x	n	n	u	x
COc1ccc(OC)c(CC(NC(C)=O)C(=O)NC2CCN(c3nnnn3-c3ccccc3)CC2)c1 (stereo unspecified)	x	n	x	x	x	x
C[n+]1ccc(/C=C/c2ccccc2O)c2ccccc21	n	13µM	x	n	x	x
CCOCC(=O)Nc1nc2ccccc2s1	22µM	n	n	n	n	n
Nc1ccc([N+](=O)[O-])cc1C(=O)NNC(=O)c1ccco1	x	n	x	x	x	x
CC(c1ccccc1)n1cc(C(=O)NCc2ccccn2)nn1 (stereo unspecified)	n	n	n	n	n	n
CNC(=O)c1c(NC(=O)C(C)C)sc2c1CCC2	x	n	x	x	x	x
CC(=O)Nc1ccc(C(=O)Nc2ccc(S(=O)(=O)NCC3CCCO3)cc2)cc1 (stereo unspecified)	n	n[7.67 µM]	n	n	n	n
CCCNC(=O)c1cnn2c(C(F)F)cc(-c3ccccc3)nc12	x	x	x	x	x	n
COc1ccccc1-n1cnnc1SCC(=O)Nc1cc(C)on1	5µM	n	x	n	x	x
CCOC(=O)C(C)Oc1ccc2c(-c3cccc([N+](=O)[O-])c3)cc(=O)oc2c1 (stereo unspecified)	u	n	n	n	35µM	n
Cc1cnc(CN(C)Cc2c(C(=O)N3CCc4ccccc4C3)nc3ccc(Cl)cn23)[nH]1	17.8µM	n	x	n	x	x
O/N=C/c1ccc(-c2cc(Cl)ccc2Cl)o1	n	n	n	n	4.5µM	x
COc1ccc2nc(-c3cccc(N)c3)[nH]c2c1	n	n	n	n	u	n
Cc1cc(O)c(C(C)C)cc1NC1=NS(=O)(=O)c2ccccc21	u	n	n	n	n	n
COc1ccc(NS(=O)(=O)c2ccc(O)c(C(=O)OCC(=O)Nc3ccc4c(c3)OCCO4)c2)cc1	22µM	n	n	n	u	x
CCOC(=O)c1sc(S(C)=O)c2c1CCc1conc1-2 (stereo unspecified)	4.5µM	n	x	x	x	x
CC(=O)c1cccc(NC(=S)NCCc2ccc(F)cc2)c1	n	n	x	n	x	x
COC(=O)CNC(=O)CCc1nnc(C2(c3ccc(Cl)cc3)CCC2)o1	8.9µM	n	x	n	x	x
O=C(CCN1C(=O)C2C3CCC(C3)C2C1=O)Nc1ccc(Br)cc1 (stereo unspecified)	u	n	n	n	n	x
Cc1onc(-c2ccccc2Cl)c1C(=O)OCN1C(=O)c2ccccc2C1=O	n	n	n	n	11µM	n
O=C(NCCC1=CCCCC1)NC12CC3CC(CC(C3)C1)C2	u	n	n	n	n	n
SMILES	ALDH1A1 block	NPSR antagonist	12-hLO inh	IMPase Li cell	HPGD block	IMPase cell inh
CCCc1[nH]nc2c1C(c1ccc(OC)cc1OC)C(C#N)=C(N)O2 (stereo unspecified)	u	n	n	n	n	n
Oc1ccc2ccccc2c1N=Nc1ccccc1F	x	n	x	x	x	x
O=Cc1ccc(Oc2cc(-c3ccccc3)nc(-c3ccccc3)n2)cc1	22µM	n	n	n	n	n
Cc1oc(C(C)(C)C)cc1C(=O)Nc1ccc2c(c1)OCCO2	n	n	n	n	n	n
CCn1c(SCC(=O)Nc2nc(C)cs2)nnc1-c1ccoc1C	u	n	n	n	n	n
CCC(=O)N1CCN(c2nc(C)nc3sc(C)c(C)c23)CC1	n	n	n	n	u	n
O=C1NC2(CCCCC2)C(=O)N1Cc1cc(=O)n2ccsc2n1	n	n	x	n	x	x
O=c1c(-c2ccccc2)n[nH]c2ccccc12	u	n	n	x	x	n
Cc1ccc(/C=C/S(=O)(=O)N2CCC(C(=O)O)CC2)cc1	n	n	n	n	n	n
Nc1nc(SCC(=O)N2CCc3ccccc3C2)[nH]c(=O)c1-c1ccccc1	22µM	n	n	n	n	n
N#C/C(=C\c1coc2ccccc2c1=O)C(N)=S	32µM	n	x	n	x	x
CCc1oc2ccccc2c1C(=O)CCN1CCCCC1	0.11µM	n	n	n	28µM	n
O=C(N/N=C/C=C/c1ccccc1[N+](=O)[O-])c1cc(-c2cccnc2)nc2ccccc12	14µM	n	n	n	n	n
CCCOc1ccc(C(=O)c2ccccc2C(=O)O)cc1OCCC	x	n	x	x	x	x
O=C(NNC(=O)c1ccccc1Br)c1ccc(Cl)cc1	n	n	n	n	n	n
C=C(C)C(=O)OC1(C(F)(F)F)Oc2cc(C)ccc2NC1=O (stereo unspecified)	n	10µM	n	n	n	n
Cn1nc(C(C)(C)C)cc1C(=O)Nc1nc2c(s1)C(=O)CC(C)(C)C2	14µM	n	n	n	n	u
Cc1ccc(S(=O)(=O)/C(C#N)=C/c2c(N3CCOCC3)nc3ccccn3c2=O)cc1	n	n	n	n	16µM	n
O=C(c1ccc2c(c1)OCO2)C1CCCN(C2CCN(CCc3ccccc3)CC2)C1 (stereo unspecified)	n	n	x	n	x	x
O=C(COc1ccc(Cl)cc1Cl)Nc1ccc(Cl)cn1	n	n	n	n	8.91µM	n
Cc1nc(C)c(C(=O)OCC(=O)N2CCN(c3ccccc3)CC2)s1	n	n	n	n	n	n
N#CCSc1n[nH]c2nc3c(c(=O)n12)C1(CCCC1)Cc1ccccc1-3	u	n	n	n	u	n
COc1cc2c(cc1O)-c1ccccc1CN(C)C2	n	x	x	n	n	x
O=C(O)Cn1cc(/C=C2\SC(=O)N(c3ccccc3)C2=O)c2ccccc21	22µM	n	x	n	x	x
COC(=O)c1c(NC(=O)C2COc3ccccc3O2)sc2c1CCN(C(C)=O)C2 (stereo unspecified)	32µM	n	n	n	u	x
SMILES	ALDH1A1 block	NPSR antagonist	12-hLO inh	IMPase Li cell	HPGD block	IMPase cell inh
C=Cc1c(C)/c2[n-]/c1=C\c1[n-]c(c(CC)c1C)/C=c1\[n-]c3c(c1C)C(=O)C(C(=O)[O-])C=3c1[n-]c(c(C)c1CCC(=O)[O-])\C=2.[Cu].[Na+].[Na+] (stereo unspecified)	u	x	u	n	25µM	x
CN(C)CCCCOc1ccc(Br)cc1Cl	u	n	x	n	x	x
CC(C)(C)NC(=O)CSc1nc2ccc(NC(=O)CSc3nnnn3Cc3ccccc3)cc2s1	4µM	u	n	n	8.9µM	n
CCOC(=O)c1c(NC(=O)CS(=O)(=O)c2cn(CC)c3ccccc23)sc2c1CCCC2	12.6µM	n	n	n	n	x
Cc1ccc(/C=[N+](/[O-])C2SC(=S)N(C)C2(C)C)cc1 (stereo unspecified)	n	n	n	n	n	n
Cc1ccc(-n2nc3c(=S)[nH]nc(C)c3c2C)cc1	n	u	n	4.47µM	n	u
COc1ccc(N2C(=O)[C@@H]3[C@H](C2=O)[C@H]2c4ccccc4C=CN2[C@@H]3C(=O)Nc2ccccc2)cc1	25µM	n	n	n	n	n
COC(=O)C1=C(C)NC(=O)/C1=C\c1cc(C)n(-c2ccccc2F)c1C	16µM	n	x	n	x	x
O=S(=O)(c1ccccc1F)N1CCN(Cc2nc3ccccc3[nH]2)CC1	11µM	n	n	n	n	n

High-throughput results deposited in PubChem BioAssay by National Center for Advancing Translational Sciences (NCATS).
